From PubChem BioAssay (NCI) come the findings set out here.

Each structure is given as a SMILES string. About 83,000 compounds went through this panel and 20% of them were active in at least one assay; those are over-represented in the sample as a whole.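 Each cell line was grown in a 96-well plate and treated with one concentration of compound for 48 hours. Values below 10 were considered active.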 The source made the active and inactive calls.

The first assay relates to OVCAR-5 ovarian. In words: NCI-60 one-dose screen, 48 h (100 = growth as untreated, 0 = no growth, -100 = all killed). Particulars: 10 µM unless noted.
As for `O=S1(=O)C=C(c2ccccc2)C(c2ccccc2)=C1`, the growth was 85.1% (inactive).
Same read-out and setting: with `O=C(O)COc1ccc(Cl)c(Cl)c1` the figure was 106% (inactive); with `O=C1/C(=C/c2ccccn2)NC(=S)N1c1ccccc1Cl`, 68.4% (inactive); with `CCS/C(Nc1ccccc1)=C(\C#N)C(=O)Nc1ccc(OC)cc1`, 63.1% (inactive).
On the same count and under the same terms, next, `COc1ccc(C(=O)N2c3ccccc3Sc3ccccc32)c(C(F)(F)F)c1`: 44.6% (inactive); `Cc1ccc(-c2csc(NC(=O)c3ccccc3CN3C(=O)c4ccccc4C3=O)n2)cc1`: 90.8% (inactive).
The same measure, in the same setting: with `CNC(=O)c1cc(Oc2cccc3nc(NC(=O)Nc4cc(C(F)(F)F)ccc4Cl)ccc23)ccn1` the figure was 98.7% (inactive).

In a further assay the test system is OVCAR-4 ovarian. The assay is described as above. The conditions noted are these: 10 µM unless noted.
Turning to `CC(=O)OC[C@]12CC[C@@H]([C@@H](C)c3nnc(-c4ccncc4)o3)[C@@H]1[C@H]1CC[C@@H]3[C@@]4(C)CC[C@H](OC(C)=O)C(C)(C)[C@@H]4CC[C@@]3(C)[C@]1(C)CC2`, the growth was 72.3% (inactive).
The same measure, in the same setting: next, `CN(Cc1ccccc1)c1nc(Cl)c(C2CC(c3ccccc3)=NN2c2ccccc2)s1` (centres undefined): 88.5% (inactive); `CSc1nc(C)c([N+](=O)[O-])c(N)n1`: 104% (inactive); `CN1CCN(Cc2ccc(NC(=O)c3cncc(C#Cc4cnc(N)c5ccc(F)cc45)c3)cc2C(F)(F)F)CC1`: 30.9% (inactive).
In the case of `CN1CCN(C(=O)[C@@]2(C)CC[C@]3(C)CC[C@]4(C)C(=CC[C@@H]5[C@@]6(C)CCC(=O)NC(C)(C)[C@@H]6CC[C@]54C)[C@@H]3C2)CC1`, the growth is 50.6% (inactive).
As to `COc1ccc(/C=C2\CN(C(=O)C(Cl)Cl)C/C(=C\c3ccc(OC)cc3)C2=O)cc1`, the growth is 3.73% (active).
The same measure, in the same setting: with `O=C(NNc1cnccn1)c1nc2cc(F)ccc2n2cccc12` the figure was -9.11% (active); with `COc1cc(/C=C2\CN(S(=O)(=O)c3ccccc3)C/C(=C\c3cc(CN4CCCCC4)c(O)c(OC)c3)C2=O)cc(CN2CCCCC2)c1O`, -69.8% (active); with `COc1ccc(/C=C/C(c2cc(OC)c(OC)c(OC)c2)n2ccnc2)cc1O` (centres undefined), 78.8% (inactive).
On the same count and under the same terms, next, `C/C=C(/C)n1cnc2c(Nc3ccccn3)nc(Cl)nc21`: 105% (inactive).
Same read-out and setting: with `Oc1ccc(/C=C/c2ccc(O)cc2)cc1` the figure was 12% (inactive); with `C#CCOc1cccc(-c2ncnc3cc(NC(=O)C=C)ccc23)c1`, 70.9% (inactive); with `CCOC(=O)c1nn(CC(O)c2ccccc2)c(NC(=O)Nc2cccc(F)c2)c1C` (centres undefined), 94.8% (inactive).
Consider `O=C(N/N=C\c1ccccc1S(=O)(=O)O)N/N=C/c1ccccc1S(=O)(=O)O`, for which the growth was 109% (inactive).
Consider `CC[C@]12C=CCN3CC[C@@]4(c5ccc(OC)cc5N(C)[C@H]4[C@@](O)(C(=O)OC)[C@@H]1OC(=O)CCC[P+](c1ccccc1)(c1ccccc1)c1ccccc1)[C@@H]32`, for which the growth is -3.58% (active).
The same measure, in the same setting: with `CCCn1nc(C(=O)N(C)Cc2ccccc2)c2c1CCC(N1CCc3ccccc31)C2` (centres undefined) the figure was 102% (inactive); with `C=C1C(=O)O[C@H]2[C@H]1CC/C(COC(=O)/C=C\C(=O)NCc1ccc(Cn3c(=O)sn(CCCl)c3=O)cc1)=C\CC[C@@]1(C)O[C@@H]21`, 96.3% (inactive); with `COC(=O)c1ccc(NC(=O)Nc2ccc(C(=O)OC)cc2)cc1`, 113% (inactive).
`O=C(O)c1cn(C2CC2)c2cc(N3CCN(C(=O)Nc4nc(-c5ccc(Br)cc5)cs4)CC3)c(F)cc2c1=O`: the growth was 26.6% (inactive).
The same measure, in the same setting: next, `NC(=O)c1c(NC(=O)c2cccc(C(F)(F)F)c2)sc2c1CCC(=O)C2`: -92.2% (active).
On the same count and under the same terms, next, `CC1=C(C(=O)Nc2ccccc2)C(c2ccc3c(c2)OCO3)NC(=S)N1` (centres undefined): 114% (inactive); `NS(=O)(=O)c1ccc(-c2cc(-c3nnc(SCC(=O)Nc4ccc(C(=O)/C=C/c5ccc(Cl)cc5)cc4)n3-c3ccccc3)c3ccccc3n2)cc1`: 105% (inactive).
Turning to `COC(=O)c1cc(Br)ccc1O`, the growth is 110% (inactive).
For the compound `C=C1C(=O)O[C@H]2[C@H]1CC/C(COC(=O)/C=C/C(=O)OC/C1=C/CC[C@@]3(C)O[C@H]3[C@H]3OC(=O)C(=C)[C@@H]3CC1)=C\CC[C@@]1(C)O[C@@H]21`, the growth is 86.2% (inactive).
The same measure, in the same setting: with `CNC1=CC(=O)c2c(C(=O)OC)c(C)[n+]([O-])c(C)c2C1=O` the figure was 26% (inactive); with `O=C(Nc1ncccc1OCc1ccccc1)NC1CCCCCC1`, 84.6% (inactive).
Same read-out and setting: with `O=C1/C(=C\c2cccc3nccnc23)SC(=S)N1CCc1ccc(O)cc1` the figure was 89.4% (inactive).
